# Experimental data published in PubChem BioAssay (NCI).
# Compounds without any hit were thinned out: in the full panel of roughly 83,000, 20% have a hit.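 Results are percent growth after 48 hours of single-concentration exposure. 100 means growth as in untreated cells, lower positive values show inhibition; negative values down to -100 show cell death.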 Activity calls are given as the source filed them. The calls were made as follows: active = growth percent below 10; inactive = the rest.
# Test system: HL-60(TB) leukemia
# Experiment: NCI-60 one-dose screen, 48 h (100 = growth as untreated, 0 = no growth, -100 = all killed)
# Settings: 10 µM unless noted
row,SMILES,growth
1,Nc1ccc(Oc2c(F)c(F)c(Oc3ccc(N)cc3)c(F)c2F)cc1,76.9% (inactive)
2,Cc1[nH]n(-c2ccccc2)c(=O)c1C=NC(=S)C(N)=S,102% (inactive)
3,CCOC(=O)C/C(=N\Nc1cc(=O)[nH]c2ccc(C)cc12)C(=O)OCC,92% (inactive)
4,COc1cc(C2CC(c3ccccc3)=NN2C(C)=O)cc(OC)c1OC (stereo not drawn),14.2% (inactive)
5,COc1c(NC[C@H]2OC(O)[C@H](O)[C@@H](O)[C@@H]2O)c(=O)c1=O (stereo partly drawn),114% (inactive)
6,CC1=CC[C@@H]2CC[C@]3(C)[C@H](CC[C@@H]4[C@@]5(C)CCCNC(C)(C)[C@@H]5CC[C@]43C)[C@H]2[C@@H]1C,21.7% (inactive)
7,CCOC(=O)C1=C(C)NC(C)=C(C(=O)OCC)C1c1cc(Br)c(O)c(OC)c1,6.74% (active)
8,CN(C)CC1C(=O)O[C@H]2[C@H]1CC/C(COC(=O)NCc1ccc(Cn3c(=O)sn(CCCI)c3=O)cc1)=C\CC[C@@]1(C)O[C@@H]21 (stereo partly drawn),-36.5% (active)
9,CC(C)Cn1cnc2c(NCn3nc(-c4cc(Cl)cc(Cl)c4Cl)n(/N=C/c4ccc(Cl)cc4)c3=S)nc3ccccc3c21,93.3% (inactive)
10,CCCC[N+](C)(N)CCCC,104% (inactive)
11,NC(=Nc1nc(-c2ccccn2)cc2ccccc12)c1ccccn1,-30.6% (active)
12,CC[C@H](C)[C@H](NC(=O)[C@H](CCCCN)NC(=O)[C@H](CCCCN)NC(=O)[C@@H](NC(=O)[C@@H](NC(=O)[C@@H](N)Cc1cnc[nH]1)[C@@H](C)CC)[C@@H](C)CC)C(=O)N[C@@H](CCCNC(=N)N)C(=O)N[C@H](C(=O)N[C@@H](Cc1c[nH]c2ccccc12)C(=O)N[C@@H](Cc1ccc(O)cc1)C(=O)N[C@@H](CCCNC(=N)N)C(=O)N[C@@H](CCCCN)C(=O)N[C@@H](C)C(=O)N[C@@H](Cc1c[nH]c2ccccc12)C(=O)N[C@@H](Cc1cnc[nH]1)C(=O)N[C@H](C(=O)N[C@@H](CC(C)C)C(=O)NCC(=O)N[C@@H](CCCCN)C(=O)N[C@H](C(N)=O)C(C)C)C(C)C)[C@@H](C)O,89.5% (inactive)
13,Cc1ccc2nc(-c3ccc(N=Cc4ccccc4O)cc3)sc2c1,77.7% (inactive)
